# Shown are actives, neighbours in structure and some others; about 4% of the full set was active somewhere.
# TRHR agonist – qHTS for Small Molecule Agonists and Allosteric Enhancers of Human TRH Receptor: Primary Screen for Agonists | Thyrotropin-releasing hormone receptor (Homo sapiens), P34981 | TRHR cells, calcium flux fluo-8, FDSS agonist mode | activation, % at 2 µM | 0.18% of 360,000 active; also: 0% is about no effect
# Target sequence (P34981 whole entry, looked up): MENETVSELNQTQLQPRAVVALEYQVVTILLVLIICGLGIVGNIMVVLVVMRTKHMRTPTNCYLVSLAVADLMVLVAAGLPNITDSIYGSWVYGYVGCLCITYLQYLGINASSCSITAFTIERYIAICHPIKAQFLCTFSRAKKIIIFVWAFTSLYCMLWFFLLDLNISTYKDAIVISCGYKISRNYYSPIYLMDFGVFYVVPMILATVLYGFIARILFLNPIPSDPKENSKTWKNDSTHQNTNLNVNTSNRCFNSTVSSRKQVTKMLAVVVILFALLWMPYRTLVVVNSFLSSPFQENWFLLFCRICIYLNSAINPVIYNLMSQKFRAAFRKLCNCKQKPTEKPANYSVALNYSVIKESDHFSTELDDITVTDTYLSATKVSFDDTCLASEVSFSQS
#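 Agonist-mode FDSS calcium read (Ex 480/Em 530, 1 s cycles) in 1536-well TRHR cells with fluo-8 dye, after 10-cycle baseline and 23 nL compound addition; TRH at EC20 (10 nM final) added afterwards for the enhancer phase.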
# D1 potentiator – Potentiators of Human D1 Dopamine Receptor: qHTS | 0.036% of 360,000 active | potentiation, % at 10 µM | AID 504651, 2011 | D(1A) dopamine receptor (Homo sapiens), P21728 | HEK293 TREx D1 cells, calcium flux, dopamine EC20 potentiation; in the data active = potentiation above about 30%; also: 0% is about no effect
# TRHR PAM – qHTS for Small Molecule Agonists and Allosteric Enhancers of Human TRH Receptor: Primary Screen for Enhancers. 0.66% of 360,000 active. Thyrotropin-releasing hormone receptor (Homo sapiens), P34981. enhancement, % at 2 µM. TRHR cells, fluo-8 calcium fluorescence, EC20 TRH enhancement; in the data active = enhancement above about 30%; also: 0% is about no effect
#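 TRHR-expressing cells loaded with fluo-8 calcium dye were read kinetically (ex 480/em 530) during compound addition, then stimulated with an EC20 of TRH (10 nM final). Enhancement of the Gq-mediated intracellular calcium response was scored.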
# D1 antag – Antagonist of Human D 1 Dopamine Receptor: qHTS | HEK293 TREx D1 cells, calcium flux, dopamine EC80; stronger effect = lower value | activity change, negative = inhibition, % at 10 µM | 3.2% of 360,000 active | AID 504652, 2011; in the data active = activity change below about -30%; also: % is scaled to controls: 0 for no effect and ±100 for the full control effect
#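 Tetracycline-induced HEK293 Trex D1 cells, force-coupled to calcium, dye-loaded; compounds added and read 180 s, then EC80 dopamine added and calcium flux tracked kinetically another 180 s.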
# D1 agonist – Allosteric Agonists of the Human D1 Dopamine Receptor: qHTS; D(1A) dopamine receptor (Homo sapiens), P21728; HEK293 T-REx D1 cells, calcium flux, agonist mode; activation, % at 2 µM; 1% of 360,000 active; AID 504660, 2011; also: 0% is about no effect
#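 Agonism was scored from calcium flux recorded over 180 s (1 read/s) after pintool compound addition, following a 10-cycle baseline. Cells were inducible force-coupled HEK293 TREx D1, plated overnight at 30 C and loaded with no-wash calcium dye.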
# GRP78 ERSR act – qHTS for Inducers of the Endoplasmic Reticulum Stress Response (ERSR) in Human Glioma: qHTS. Potency, µM, inactives show top-dose activation, actives largely listed as activators. U87-MG GRP78 promoter luciferase reporter, 16 h. AID 602332, 2012. 0.02% of 420,000 active; active = well fitted activation curve with a large enough effect; also: potency is read from the fitted curve at half-maximal effect; series mostly up to about 76 µM; % of control where 0% means no effect; nearly all actives have a fitted effect of over 35% in size
#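 ERSR induction read as luciferase luminescence (Bright-Glo, 10 min at room temperature) in stably transfected human U87-MG glioma cells exposed to compounds for 16 h, using GRP78 as sensor.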
# Active calls of the source: *; . = not tested or not shown. Rule as the data show it, unless noted: active = activation above about 30%; inactive = the rest.
SMILES,TRHR agonist,D1 potentiator,TRHR PAM,D1 antag,D1 agonist,GRP78 ERSR act
COc1ccc(-c2onc(C)c2C)cc1S(=O)(=O)NC1CCCCC1,0,0,15,21,0,-1%
c1ccc2c(c1)C(=NCC1CCCO1)NC2=NCC1CCCO1 (configuration not stated),0,0,9,7,6,-3%
O=C(CSc1nnc(CNC(=O)c2c(F)cccc2F)o1)c1ccc(Cl)cc1,.,.,.,.,.,-3%
COCCCNC(=O)CCc1c(C)nc2c(-c3ccc(F)cc3)c(C)nn2c1C,-1,-13,3,-34*,2,-4%
CCOC(=O)c1c(-c2ccc(OC)cc2)csc1/N=C/N(C)C,0,-6,9,-26,6,-3%
COc1cccc2cc(C(=O)NCCc3ccccc3)oc12,2,-6,7,-34*,57*,6%
CCOc1ccc(-n2cc(-c3ccccc3)c3c(=O)[nH]cnc32)cc1,-1,-9,-8,-68*,1,-4%
CCOc1ccc(-c2noc(CCCC(=O)NC3CCCC3)n2)cc1OC,-1,.,-26,-85*,0,2%
Cc1ccc2nc(N3CCC(C(=O)N4CCN(c5cccc(Cl)c5)CC4)CC3)[nH]c2c1,-1,-2,-1,-11,43*,0%
Nc1nc(N2CCCCC2)c(C=O)c(N2CCCCC2)n1,0,-5,-6,-36*,2,0%
CNc1snc(C)c1C(=O)OCC(=O)N(C)Cc1ccccc1,0,-7,11,-43*,14,-3%
O=C(Nc1ccc(-c2csc(Nc3cccc(C(F)(F)F)c3)n2)cc1)c1cc([N+](=O)[O-])cc(C(F)(F)F)c1,0,-4,2,0,3,-3%
COc1ccc(C(=O)NCCS(=O)(=O)NCc2ccccc2)cc1,0,-2,-2,1,0,-3%
O=C(CSC1CC(=O)N(CCc2ccccc2)C1=O)Nc1cccc(Cl)c1 (configuration not stated),-2,0,-9,-4,33*,2%
CC1(C)Oc2ccc3ccc(=O)oc3c2/C(=C/Nc2ccccn2)C1=O,0,-5,-2,-18,-1,-1%
Cc1cc(C)nc(SCCCNCc2ccc(Br)cc2)n1,1,-4,0,-28,36*,-2%
C=C(C)n1c(=O)n(Cc2ccccc2C)c2ccccc21,0,1,5,10,93*,-3%
O=C(COC(=O)CSc1cc(Cl)ccc1Cl)Nc1ncc(C(F)(F)F)cc1Cl,1,7,-3,-32*,7,-4%
Cc1ccc(CC2CC(=O)N(CCc3ccc4c(c3)OCO4)C2=O)cc1 (configuration not stated),0,-2,1,-31*,1,-2%
COc1cc2c(c3oc(=O)cc(CC(=O)O)c13)CCC(C)(C)O2,0,-8,-2,3,2,-1%
O=C(NCc1ccc2c(c1)OCO2)C1CCC(CNS(=O)(=O)c2cccc3nsnc23)CC1 (configuration not stated),0,.,3,-52*,1,-3%
Cc1ccc(S(=O)(=O)N2CCOCC2)cc1C(=O)NC(=S)N1CC(C)OC(C)C1 (configuration not stated),-1,0,-1,-35*,0,0%
C#Cc1cccc(C(=O)N2CCCC(Nc3cccc(F)c3)C2)c1 (configuration not stated),1,-1,-2,6,1,-2%
CCN(CC)c1ccc2cc(C#N)c(=O)oc2c1,18,-3,-1,-6,32*,-1%
Cc1ccccc1OCC(O)Cn1c(=N)n(Cc2ccccc2)c2ccccc21 (configuration not stated),2,-16,13,-38*,45*,-15%
